Measured values taken from PubChem BioAssay (NCATS).
Results filed as inconclusive are left out. Calls of active or inactive are those of the source. Unless noted, the call rests on the fitted dose curve; in most records, active means well fitted curve in the direction sought with a large enough effect; inconclusive means small, poorly fitted or top-dose-only effect, or another doubt; inactive means no such curve, though single readings can be large; an effect the other way counts as inactive or inconclusive.

Experiments:
[1] = Cellular Toxicity (caspase-3) Renal Proximal Tubule (AID 667);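 further: cells exposed to compound for 16 hours at 37 °C before detection; 0% = DMSO basal and 100% = 10 µM staurosporine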
How it was run: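 Primary rat proximal tubule cells, 1000/well, 5 h plating at 37 °C, then compound 16 h at 37 °C. Caspase-Glo 3/7 reagent, 1 h RT, luminescence. Normalized to DMSO (basal) and 10 uM staurosporine (100%); Hill-fit AC50.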

[2] = target: Cytochrome P450 3A4 (Homo sapiens) (UniProt P08684); experiment: qHTS Assay for Inhibitors and Substrates of Cytochrome P450 3A4 (AID 884); further: series mostly up to about 57 µM; on the % scale 0 is the no-effect control and ±100 the full control effect; nearly all actives have a fitted effect of over 50% in size
Cytochrome P450 3A4 (Homo sapiens), sequence (P08684 whole entry, looked up): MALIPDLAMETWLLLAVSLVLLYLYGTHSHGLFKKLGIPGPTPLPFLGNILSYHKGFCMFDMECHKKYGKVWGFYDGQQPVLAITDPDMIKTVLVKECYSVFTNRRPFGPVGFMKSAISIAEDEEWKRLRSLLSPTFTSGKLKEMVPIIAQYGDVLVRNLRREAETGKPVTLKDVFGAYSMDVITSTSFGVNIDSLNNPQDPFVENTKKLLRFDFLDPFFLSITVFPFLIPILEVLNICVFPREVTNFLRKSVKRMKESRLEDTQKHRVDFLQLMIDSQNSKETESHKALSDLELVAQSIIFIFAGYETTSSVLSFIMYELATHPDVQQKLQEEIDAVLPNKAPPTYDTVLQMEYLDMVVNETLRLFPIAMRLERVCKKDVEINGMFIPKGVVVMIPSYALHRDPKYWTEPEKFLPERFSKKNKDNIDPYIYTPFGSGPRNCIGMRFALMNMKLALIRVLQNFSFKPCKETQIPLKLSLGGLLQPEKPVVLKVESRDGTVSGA
How it was run: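 20 nM human CYP3A4 with 25 uM Luciferin-PPXE (at KM) in 200 mM KPO4, preincubated 10 min with compound; NADPH regeneration started a 60 min RT reaction. Luciferin detected by luminescence, normalized to 57 uM ketoconazole as full inhibition.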

[3] = Cell Viability - LYMP2-001 (AID 921); further: nearly all actives have a fitted effect of over 70% in size; further: potency means the concentration at half of the fitted maximal effect
How it was run: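 Human lymphoblastoid cells (Coriell), 2500 per well, were preincubated 5 hr at 37 C, then exposed to compounds in complete medium for 24 hr at 37 C. Cellular ATP was read by CellTiter-Glo luminescence; AC50 from Hill fits of concentration-response data.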

[4] = MultiTox-Fluor Cytotoxicity Assay - LYMP1-001 - Dead Cells (AID 946);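 further: 0% = DMSO and 100% = tetraoctylammonium bromide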
How it was run: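 AC50 from Hill fit of concentration-response; data normalized to DMSO (basal) and 15 uM tetraoctylammonium bromide (100%). LYMP1-001 lymphoblastoid cells, 2500/well, 16 hr compound at 37 C; dead-cell protease fluorescence, Ex/Em 485/520.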

[5] = MultiTox-Fluor Cytotoxicity Assay - LYMP1-001 - Live Cells (AID 947);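 further: 0% = DMSO only and full inhibition = tetraoctylammonium bromide control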
[6] = Cell Viability - LYMP1-002 - Assay at 16 hr (AID 948);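 further: 0% = DMSO alone and full effect = 92 µM tetraoctylammonium bromide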
How it was run: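 Human lymphoblastoid cells (LYMP1-002), 2500/well, were preincubated 5 hr at 37 C, then exposed to compounds for 16 hr at 37 C in complete medium. Cellular ATP was read by CellTiter-Glo luminescence after 30 min at room temperature; AC50 from Hill fits.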

[7] = MultiTox-Fluor Cytotoxicity Assay - LYMP1-002 - Live Cells (AID 955); further: on the % scale 0 is the no-effect control and ±100 the full control effect
How it was run: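 Human lymphoblastoid LYMP1-002 cells, 2500/well in complete medium, rested 5 hr at 37 C, then exposed to compounds for 16 hr at 37 C. Live-cell protease cleavage of GF-AFC read by fluorescence (Ex/Em 405/510) after 60 min at room temperature; AC50 from Hill fits.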

[8] = target: Cytochrome P450 2C9 (Homo sapiens) (UniProt P11712); experiment: qHTS Assay for Inhibitors and Substrates of Cytochrome P450 2C9 (AID 883); further: on the % scale 0 is the no-effect control and ±100 the full control effect; nearly all actives have a fitted effect of over 60% in size
Cytochrome P450 2C9 (Homo sapiens), sequence (P11712 whole entry, looked up): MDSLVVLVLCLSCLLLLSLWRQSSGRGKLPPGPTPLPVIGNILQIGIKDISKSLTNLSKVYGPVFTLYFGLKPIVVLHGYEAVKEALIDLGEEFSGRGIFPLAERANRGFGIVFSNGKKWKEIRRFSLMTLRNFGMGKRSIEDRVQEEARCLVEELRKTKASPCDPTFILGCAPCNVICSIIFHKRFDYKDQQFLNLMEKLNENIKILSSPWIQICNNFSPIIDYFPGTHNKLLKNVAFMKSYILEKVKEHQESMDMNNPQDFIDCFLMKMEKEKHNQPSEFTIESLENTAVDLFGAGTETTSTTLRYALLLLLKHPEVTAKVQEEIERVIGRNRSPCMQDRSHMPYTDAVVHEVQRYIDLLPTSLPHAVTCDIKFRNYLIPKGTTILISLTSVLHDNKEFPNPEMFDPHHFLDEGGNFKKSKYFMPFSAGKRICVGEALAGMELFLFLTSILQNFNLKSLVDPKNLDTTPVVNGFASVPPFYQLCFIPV
How it was run: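 10nM CYP2C9 + 100uM Luciferin-H (=KM), 25mM KPO4; cpd 10 min 37C; NADPH regen, 60 min 37C; stop/detect with P450 Glo-Buffer 20 min; luminescence. Norm. to 57uM sulphaphenazole as full inhibition.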

[9] = target: Cytochrome P450 2D6 (Homo sapiens) (UniProt P10635); experiment: qHTS Assay for Inhibitors and Substrates of Cytochrome P450 2D6 (AID 891);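 further: luciferin methyl ether substrate demethylated by CYP2D6 with NADPH regeneration; on the % scale 0 is the no-effect control and ±100 the full control effect; nearly all actives have a fitted effect of over 60% in size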
Cytochrome P450 2D6 (Homo sapiens), sequence (P10635 whole entry, looked up): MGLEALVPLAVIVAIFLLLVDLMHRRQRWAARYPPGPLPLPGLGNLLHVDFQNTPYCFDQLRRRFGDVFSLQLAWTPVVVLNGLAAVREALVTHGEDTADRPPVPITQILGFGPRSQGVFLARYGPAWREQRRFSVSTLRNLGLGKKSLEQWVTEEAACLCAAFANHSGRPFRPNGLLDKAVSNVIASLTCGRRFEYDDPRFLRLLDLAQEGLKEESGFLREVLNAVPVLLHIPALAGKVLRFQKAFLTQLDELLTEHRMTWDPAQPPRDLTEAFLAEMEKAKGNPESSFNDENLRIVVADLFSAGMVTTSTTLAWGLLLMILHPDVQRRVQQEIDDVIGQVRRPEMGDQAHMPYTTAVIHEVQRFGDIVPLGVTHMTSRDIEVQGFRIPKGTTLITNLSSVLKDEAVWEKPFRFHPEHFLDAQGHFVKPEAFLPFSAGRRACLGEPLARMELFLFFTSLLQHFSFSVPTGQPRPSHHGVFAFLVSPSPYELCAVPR
How it was run: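 Human CYP2D6 (5 nM) with 30 uM Luciferin-ME EGE (at Km) in 100 mM KPO4, compound preincubated 10 min, then NADPH regeneration system for 60 min at room temperature. Luciferin read by luminescence; normalized to 1.43 uM quinidine.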

[10] = target: Cytochrome P450 2C19 (Homo sapiens) (UniProt P33261); experiment: qHTS Assay for Inhibitors and Substrates of Cytochrome P450 2C19 (AID 899); further: on the % scale 0 is the no-effect control and ±100 the full control effect; nearly all actives have a fitted effect of over 60% in size
Cytochrome P450 2C19 (Homo sapiens), sequence (P33261 whole entry, looked up): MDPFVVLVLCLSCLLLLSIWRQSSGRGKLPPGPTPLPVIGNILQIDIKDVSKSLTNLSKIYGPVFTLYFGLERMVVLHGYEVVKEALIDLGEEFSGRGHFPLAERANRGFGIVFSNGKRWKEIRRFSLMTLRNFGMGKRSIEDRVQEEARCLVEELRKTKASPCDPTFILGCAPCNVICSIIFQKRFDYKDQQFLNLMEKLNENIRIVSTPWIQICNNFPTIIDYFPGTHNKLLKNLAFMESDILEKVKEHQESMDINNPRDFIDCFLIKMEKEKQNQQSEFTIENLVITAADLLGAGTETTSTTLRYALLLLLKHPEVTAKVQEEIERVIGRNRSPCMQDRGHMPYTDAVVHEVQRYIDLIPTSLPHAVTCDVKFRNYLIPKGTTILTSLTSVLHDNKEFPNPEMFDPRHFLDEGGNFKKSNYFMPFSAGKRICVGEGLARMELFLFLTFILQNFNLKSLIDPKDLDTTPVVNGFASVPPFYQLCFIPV
How it was run: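 Luminescent read-out of luciferin formed from Luciferin-H EGE (10uM, equal to KM). Enzyme 5nM in 50mM KPO4; compound added, 10 min at 37C, then NADPH regenerating system for 60 min at 37C. Full inhibition defined by 57uM ketoconazole.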

[11] = target: Guanine nucleotide-binding protein G(i) subunit alpha-1 (Homo sapiens) (UniProt P63096); experiment: qHTS Assay for Inhibitors of RGS12 GoLoco Motif Activity (Green Fluorophore) (AID 879);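 further: 0% = labeled peptide with Gαi1 and full inhibition = labeled peptide alone without protein; negative values mean loss of peptide binding seen as reduced polarization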
Guanine nucleotide-binding protein G(i) subunit alpha-1 (Homo sapiens), sequence (P63096 whole entry, looked up): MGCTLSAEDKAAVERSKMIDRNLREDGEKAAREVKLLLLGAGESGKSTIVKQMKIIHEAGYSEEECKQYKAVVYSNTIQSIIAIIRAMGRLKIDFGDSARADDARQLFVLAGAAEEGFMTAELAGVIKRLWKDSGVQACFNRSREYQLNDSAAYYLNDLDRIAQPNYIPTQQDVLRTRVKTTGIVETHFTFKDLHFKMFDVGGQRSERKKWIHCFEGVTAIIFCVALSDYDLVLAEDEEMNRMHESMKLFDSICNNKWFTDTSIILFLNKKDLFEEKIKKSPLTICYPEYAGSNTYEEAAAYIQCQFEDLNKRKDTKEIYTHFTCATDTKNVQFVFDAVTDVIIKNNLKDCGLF
How it was run: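 Fluorescence polarization assay: 50 nM Gαi1 with 10 nM FITC-labeled RGS12 GoLoco peptide in 10 mM Tris pH 7.5, 150 mM NaCl, 0.1 mM GDP, 0.05% NP40, 10 min at room temperature with compound.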

[12] = qHTS Assay for Identification of Small Molecule Agonists for Hypoxia Response Element Signaling Pathway (AID 914; active means well fitted activation curve with a large enough effect in the signal ratio, with a control signal flat, not every such curve was filed as active; the % refers to the signal ratio; further: % of control where 0% means no effect); details: ME-180 (cervical carcinoma) HRE-bla reporter, beta-lactamase ratio, CoCl2, 17 h; active compounds read high
How it was run: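 In Opti-MEM containing 0.5% dialyzed FBS and 10 mM HEPES, ME-180 HRE-bla cells received a compound titration and EC50 CoCl2. They were incubated 17 hours, then CCF4-loaded 2.5 hours at room temperature before ratio reading.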

[13] = qHTS Assay for Identification of Small Molecule Agonists for Thrombopoietin (TPO) Signaling Pathway (AID 917); further: on the % scale 0 is the no-effect control and ±100 the full control effect
How it was run: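 Murine Ba/F3 cells stably expressing human TPO receptor and a Glycoprotein IIb promoter–luciferase reporter were IL-3-starved overnight, then treated with compounds plus TPO (26 pM final, its EC50) for 24 hrs at 37 C; luminescence was read.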

[14] = target: Muscarinic acetylcholine receptor M1 (Rattus norvegicus) (UniProt P08482); experiment: qHTS Assay for Antagonists of Acetylcholine Muscarinic M1 Receptor: Kinetic Measurement of Intracellular Calcium Response (AID 943);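 further: Fluo-4 calcium signal as peak divided by basal fluorescence over 4 min; series mostly up to about 35 µM; nearly all actives have a fitted effect of over 75% in size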
Muscarinic acetylcholine receptor M1 (Rattus norvegicus), sequence (P08482 whole entry, looked up): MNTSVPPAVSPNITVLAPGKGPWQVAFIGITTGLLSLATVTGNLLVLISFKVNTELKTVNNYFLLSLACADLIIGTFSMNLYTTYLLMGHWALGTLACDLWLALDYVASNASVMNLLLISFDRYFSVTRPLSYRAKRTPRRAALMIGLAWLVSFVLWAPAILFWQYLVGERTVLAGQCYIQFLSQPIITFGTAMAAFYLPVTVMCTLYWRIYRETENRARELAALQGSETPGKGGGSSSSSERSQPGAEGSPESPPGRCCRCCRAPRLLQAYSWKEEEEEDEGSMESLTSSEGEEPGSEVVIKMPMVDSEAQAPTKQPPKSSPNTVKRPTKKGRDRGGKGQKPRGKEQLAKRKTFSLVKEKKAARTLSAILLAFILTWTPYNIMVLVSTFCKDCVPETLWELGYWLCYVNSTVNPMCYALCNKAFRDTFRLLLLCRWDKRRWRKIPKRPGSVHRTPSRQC
How it was run: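 CHO cells stably expressing rat M1 were loaded with no-wash Fluo-4 dye for 1 h at 37C, pre-incubated 10 min with compound, then challenged with EC80 carbachol (100 nM final); kinetic calcium read 4 min, peak/basal ratio.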

[15] = target: Muscarinic acetylcholine receptor M1 (Rattus norvegicus) (UniProt P08482); experiment: qHTS Assay for Antagonists of Acetylcholine Muscarinic M1 Receptor: Measurement of IP-One Response (AID 944); further: nearly all actives have a fitted effect of over 75% in size
How it was run: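 CHO cells expressing rat M1 receptor, recovered overnight, were pre-incubated 10 min with compound, then stimulated 30 min with carbachol at EC80 (200 nM) in LiCl-containing buffer, pH 7.4. IP1 accumulation was read by HTRF (620/665 nm).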

[16] = target: Pyruvate kinase (Leishmania mexicana) (UniProt Q27686); experiment: qHTS Validation Assay for Inhibitors of Leishmania Mexicana Pyruvate Kinase (AID 945);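 further: 0% = DMSO only neutral control wells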
Pyruvate kinase (Leishmania mexicana), sequence (Q27686 2-499 E452W): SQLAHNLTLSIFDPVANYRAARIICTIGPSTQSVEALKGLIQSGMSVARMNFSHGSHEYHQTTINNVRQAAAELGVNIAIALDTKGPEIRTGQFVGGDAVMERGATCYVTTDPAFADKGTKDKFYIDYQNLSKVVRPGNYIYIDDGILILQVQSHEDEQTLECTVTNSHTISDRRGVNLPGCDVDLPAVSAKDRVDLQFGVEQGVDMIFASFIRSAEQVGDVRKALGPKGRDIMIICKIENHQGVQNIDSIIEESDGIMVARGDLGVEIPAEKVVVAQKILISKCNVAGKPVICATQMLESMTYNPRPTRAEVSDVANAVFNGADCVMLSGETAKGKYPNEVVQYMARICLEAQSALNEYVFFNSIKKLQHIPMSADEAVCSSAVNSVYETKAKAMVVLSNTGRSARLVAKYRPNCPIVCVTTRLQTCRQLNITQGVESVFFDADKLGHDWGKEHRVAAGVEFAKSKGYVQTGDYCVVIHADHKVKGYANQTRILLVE
How it was run: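 An endpoint luciferase assay: 0.2 nM LmPYK E451W turns over 0.5 mM PEP with 0.1 mM ADP for 1 h at room temperature, pH 7.2, before PKLight addition. Values are normalized to DMSO-only wells.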

[17] = target: Pyruvate kinase PKM (Homo sapiens) (UniProt P14618); experiment: qHTS Assay for Activators of Human Muscle Pyruvate Kinase (AID 954; active means well fitted curve in the direction sought with a large enough effect, not every such curve was filed as active;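 further: 0% = uninhibited enzyme and -100% = no enzyme or full thiadiazolimine inhibition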)
Pyruvate kinase PKM (Homo sapiens), sequence (P14618 whole entry, looked up): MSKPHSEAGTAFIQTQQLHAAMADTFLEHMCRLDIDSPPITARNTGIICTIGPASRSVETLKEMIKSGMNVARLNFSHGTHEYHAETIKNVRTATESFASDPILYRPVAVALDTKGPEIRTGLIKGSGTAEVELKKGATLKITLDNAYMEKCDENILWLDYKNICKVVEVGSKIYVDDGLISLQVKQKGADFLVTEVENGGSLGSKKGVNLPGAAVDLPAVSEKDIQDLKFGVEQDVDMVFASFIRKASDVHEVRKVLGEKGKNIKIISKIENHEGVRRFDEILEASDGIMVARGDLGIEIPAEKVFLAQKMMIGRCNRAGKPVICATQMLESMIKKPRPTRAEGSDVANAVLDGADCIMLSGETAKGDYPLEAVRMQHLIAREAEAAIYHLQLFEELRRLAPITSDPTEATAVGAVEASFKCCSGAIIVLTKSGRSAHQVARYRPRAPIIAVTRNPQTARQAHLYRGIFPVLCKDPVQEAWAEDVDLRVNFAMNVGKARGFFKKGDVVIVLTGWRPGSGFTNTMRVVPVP
How it was run: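 Luminescence from a luciferase ATP-detection/stop reagent reported PKM2 activity. Reactions contained 0.1 nM purified human enzyme, 0.5 mM PEP, 0.1 mM ADP and 7 mM MgCl2 at pH 7.2, run 1 h at RT.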

[18] = target: Cytochrome P450 3A4 (Homo sapiens) (UniProt P08684); experiment: qHTS Assay for Activators of Cytochrome P450 3A4 (AID 885); further: nearly all actives have a fitted effect of over 65% in size
How it was run: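 20nM CYP3A4 + 25uM Luciferin-PPXE (=KM), 200mM KPO4; cpd 10 min RT; NADPH regen, 60 min RT; stop w/ detection buffer, 20 min; luminescence. Normalized to 57 uM ketoconazole.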

[19] = Confirmation and Secondary Assay for Modulators of Hemoglobin Beta Chain Splicing at IVS2 654 locus (AID 910);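 further: HeLa cells stably carrying EGFP split by mutant beta-globin IVS2-654 intron; % of control where 0% means no effect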
How it was run: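 HeLa cells stably expressing EGFP interrupted by β-globin IVS2-654 intron, seeded overnight in Opti-MEM/2% FCS, then treated 2 days at 37 °C. Restored splicing read as total peak GFP intensity per well by laser scanning cytometry (488 nm excitation, 500–520 nm emission); 500 nM antisense PNA as control.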

[20] = Confirmation and Secondary Assay for Modulators of Hemoglobin Beta Chain Splicing at IVS2 705 locus (AID 930);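 further: HeLa cells stably expressing the EGFP-705 splicing reporter; GFP fluorescence per well restored by corrected splicing of the IVS2-705 intron in EGFP; series mostly up to about 46 µM; % of control where 0% means no effect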
How it was run: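 Per-well GFP, captured at 1 x 8 µm resolution with 488 nm excitation, served as the read-out for HeLa EGFP-705 cells incubated 2 days with test compound versus DMSO.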

CC(O)CO (centres undefined)
inactive: outcome [1] | Potency [2] | Potency [3] | Potency [4] | outcome [5] | outcome [6] | outcome [7]

O=C(O)CCC(=O)C(=O)O
inactive: outcome [1] | outcome [8] | activity change, negative = inhibition [9] 16.8% [at 11.4 µM] | outcome [10] | Potency [3] | Potency [4] | outcome [5] | outcome [6] | outcome [7]

CN=C(NC#N)Nc1ccc(C2=NNC(=O)C[C@@H]2C)cc1
inactive: outcome [11] | outcome [8] | Potency [9] | outcome [10] | activation [12] 1.72% | outcome [13] | outcome [14] | outcome [15] | outcome [16] | outcome [17]

CCCCC/C=C\C/C=C\CCCCCCCC(=O)O
inactive: outcome [1] | outcome [18] | Potency [3] | Potency [4] | outcome [6] | outcome [7]

O=CCCCC=O
inactive: outcome [1] | Potency [2] | Potency [4] | outcome [6] | outcome [7]
active: Potency [3] 15.8 µM

CCOC(C)=O
inactive: outcome [1] | Potency [2] | Potency [3] | Potency [4] | outcome [5] | outcome [6] | outcome [7]

O=S(=O)(O)O
inactive: outcome [1] | Potency [2] | Potency [3] | Potency [4] | outcome [5] | outcome [6] | outcome [7]

COc1ccc(CCNC[C@H](O)c2ccc(O)cc2)cc1OC
inactive: outcome [11] | outcome [18] | outcome [13] | outcome [16] | outcome [17]

Cc1c(C)c2c(c(C)c1O)CC[C@@](C)(CCC[C@@H](C)CCC[C@@H](C)CCCC(C)C)O2
inactive: outcome [8] | outcome [10]

CCOc1ccc2c(c1)C(C)=CC(C)(C)N2
inactive: outcome [1] | outcome [18] | outcome [19] | Potency [3] | outcome [20] | Potency [4] | outcome [5] | outcome [6] | outcome [7]

CCCCCCCC/C=C\CCCCCCCC(=O)O
inactive: outcome [1] | Potency [2] | Potency [3] | Potency [4] | outcome [6] | outcome [7]

CCN(CC)Cc1cc(Nc2ccnc3cc(Cl)ccc23)ccc1O
inactive: outcome [8] | Potency [2] | outcome [10]

IC(I)I
inactive: outcome [1] | Potency [2] | Potency [3] | Potency [4] | outcome [5] | outcome [6] | outcome [7]
